# This is part of a sample that, as a whole, favours compounds with a hit. Of some 83,000 tested, about 20% had one in any assay.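 48-hour exposure, single concentration, 96-well plates; percent growth endpoint where 0 means no net growth. Active: below 10.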 Calls of active or inactive are those of the source.
# Test system: COLO 205 colon
# Experiment: NCI-60 one-dose screen, 48 h (100 = growth as untreated, 0 = no growth, -100 = all killed)
# Conditions: 10 µM
row,Compound,growth
1,O=C1/C=C/[C@@H](O)[C@@H]2C[C@@H](O)C[C@H]2/C=C/CCC[C@@H](C(F)(F)F)O1,22% (inactive)
2,CC[C@@H](C(=O)[C@@H](C)[C@@H](O)[C@H](C)[C@@H]1O[C@@H]([C@@H](CC)C(=O)N(CC)CC)CC[C@@H]1C)C1O[C@]2(C=CC(=O)[C@]3(CC[C@@](C)([C@H]4CC[C@](O)(CC)[C@H](C)O4)O3)O2)[C@H](C)C[C@@H]1C (stereo not given in full),12.2% (inactive)
3,O=S(=O)(O)c1ccc(Cl)cc1,109% (inactive)
4,CCN(CC)CCOc1cccc2c1C(=O)c1ccccc1C2=O,68.6% (inactive)
5,CC[C@@H]1NC(=O)[C@H]([C@H](O)[C@H](C)C/C=C/c2ccc(CN3C(=O)CCCC3=O)cc2)N(C)C(=O)[C@H](C(C)C)N(C)C(=O)[C@H](CC(C)C)N(C)C(=O)[C@H](CC(C)C)N(C)C(=O)[C@@H](C)NC(=O)[C@H](C)NC(=O)[C@H](CC(C)C)N(C)C(=O)[C@H](C(C)C)NC(=O)[C@H](CC(C)C)N(C)C(=O)CN(C)C1=O,53.9% (inactive)
6,O=C(Nc1ccc(NS(=O)(=O)c2ccc(F)cc2)cc1)C12CC3CC(CC(C3)C1)C2,101% (inactive)
7,C/C(=N\O)c1ccc(NC(=O)CSc2nnc(-c3ccccc3)n2-c2ccccc2)cc1,53.3% (inactive)
8,CC(=O)Nc1ccc2c(c1)C(=O)c1cccc(C(=O)O)c1-2,114% (inactive)
9,COc1ccc(N=Nc2cc(OC)c(OC)c(OC)c2)cc1,87.2% (inactive)
10,COc1cc2cc(Oc3ccc(NC(=O)Nc4ccc(Cl)c(C(F)(F)F)c4)cc3)c(C)nc2cc1OC,-49.5% (active)

# Reference: PubChem BioAssay (NCI)
